Values without a mark were called inactive. The rule behind the calls is not given here. Where a SMILES comes first, the peptide text is derived from it. The star is where a group is joined. Boc = CC(C)(C)OC(=O)*

Pantothenate synthetase (Mycobacterium tuberculosis (strain ATCC 25618 / H37Rv)), sequence (P9WIL5 whole entry, looked up): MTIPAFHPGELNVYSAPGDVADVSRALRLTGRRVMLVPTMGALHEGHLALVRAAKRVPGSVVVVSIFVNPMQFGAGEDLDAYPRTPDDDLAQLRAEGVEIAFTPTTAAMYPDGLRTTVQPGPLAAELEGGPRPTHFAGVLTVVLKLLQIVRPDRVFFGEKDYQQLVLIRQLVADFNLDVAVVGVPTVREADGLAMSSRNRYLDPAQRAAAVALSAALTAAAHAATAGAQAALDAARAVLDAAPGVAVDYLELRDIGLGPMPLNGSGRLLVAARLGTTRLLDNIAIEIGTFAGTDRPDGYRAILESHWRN

This assay addresses Pantothenate synthetase (Mycobacterium tuberculosis (strain ATCC 25618 / H37Rv)) (UniProt P9WIL5). The assay can be described thus: Coupled enzyme confirmation of inhibitors against recombinant Mtb PanC (AID 375).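 Note: 0% = full reaction with vehicle and 100% = no enzyme background.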 The note with it: coupled enzyme assay; at 10 µM, active compounds read high.
For `COc1cccc(/C=N/n2c(-c3ccco3)nc3ccccc3c2=O)c1`, the inhibition is 1%.
With `O=C(O)CCNC(=O)c1ccccc1`, the inhibition was 3%.
Next, `CS(=O)(=O)N(CC(=O)N1CCc2ccccc2C1)c1ccc2c(c1)OCO2`: 0%; `Cc1noc(C)c1CSc1nc2ccccc2s1`: 2%; `Cc1cnc(C(=O)Nc2ccccc2-n2cccc2)cn1`: 3%.
Next, `O=C(CCSc1nc(-c2ccco2)cc(C(F)(F)F)n1)NCCc1ccccc1`: 1%.
Take `CC(C)CC(NC(=O)OC(C)(C)C)C(=O)NC(C(=O)N1CCCC1C(N)=O)C(C)C` (stereo not drawn) (Boc-Leu-Val-Pro-NH2; configuration not given here): the inhibition was 0%.
With `Cc1ccc(-c2nn3c(=O)c(C)nnc3s2)cc1`, the inhibition was 0%.
With `COc1ccc(NC(=O)Nc2cc(C)ccc2OC)cc1`, the inhibition was 0%.
Then `O=C(NC1(C(F)(F)F)NC(=O)N(Cc2ccco2)C1=O)c1cccnc1` (stereo not given), with 11%.
As to `CCOc1cc(C(=O)N2CCN=C2SC)cc(OCC)c1OCC`, the inhibition was 7%.
As for `O=C(COC(=O)C1CCN(S(=O)(=O)c2cccs2)CC1)c1cc2ccccc2o1`, the inhibition was 0%.
For `Nc1[nH]nc2nc(N3CCCC3)nc(-c3ccccc3)c12`, the inhibition was 0%.
Turning to `Cc1ccc(NC(=O)C2CCCN(S(=O)(=O)c3cnc[nH]3)C2)cc1C` (stereo not given), the inhibition was 11%.
`Cc1ccc(NCC(O)C(O)C(O)CO)cc1C` (stereo not given): the inhibition was 0%.
On to `CSc1nnc(-c2cnccn2)n1C`, for which the inhibition is 0%.
Then `Cc1ccc(C(c2sc3ncnn3c2O)N2CC(C)CC(C)C2)cc1` (stereo not given), with 0%; and `CCOC(=O)N1CCC(N(C(=O)Nc2ccc(Cl)c(Cl)c2)C(C)CC)CC1` (stereo not given), with 4%; and `CS(=O)(=O)N(CC(=O)NC1CC1)c1cccc(F)c1`, with 0%.
In the case of `CC(=O)c1cccc(NC(=O)NCc2ccccn2)c1`, the inhibition was 2%.
Take `COCc1[nH]nc2c1C(C1C=CCCC1)C(C#N)=C(N)O2` (stereo not given): the inhibition was 0%.
Take `Cc1ccc(N2CC(C(=O)Nc3ccc4c(c3)OCO4)CC2=O)cc1` (stereo not given): the inhibition was 6%.
For the compound `O=C(c1ccc(S(=O)(=O)N2CCC(c3nc4ccccc4s3)CC2)cc1)N1CCOCC1`, the inhibition was 0%.
In the case of `Cc1c2cnn(CC(=O)N3CCN(c4ncccn4)CC3)c(=O)c2c(C)n1Cc1ccc(F)cc1`, the inhibition was 0%.
In the case of `O=C(COc1ccccc1)Nc1ccc(-c2nnc(-c3ccco3)o2)cc1`, the inhibition was 2%.
Turning to `Cc1noc(NS(=O)(=O)c2ccc(NC(=O)CCC3CCCC3)cc2)c1C`, the inhibition was 0%.
Then `COc1ccc(CN(C(=O)c2ccccc2OC)C2CCS(=O)(=O)C2)cc1` (stereo not given), with 0%; and `CCCCCc1c(O)nc(SCC(=O)NCC2CCCO2)[nH]c1=O` (stereo not given), with 6%; and `CCCCn1c(SCC(=O)c2ccc3c(c2)OCCO3)nnc1-c1ccco1`, with 4%.
Take `Cc1cc(=O)oc2ccc(OCC(=O)N(Cc3ccc(F)cc3)Cc3ccco3)cc12`: the inhibition was 0%.
As for `COc1ccc(-n2c(=O)[nH]cc(C(=O)Nc3ccc(NC(C)=O)cc3)c2=O)cc1`, the inhibition was 6%.
For `Cc1nc(N2CCN(c3ncccn3)CC2)c2oc3ccccc3c2n1`, the inhibition was 2%.
Regarding `COC(=O)c1c(O)ccc(Oc2ccccc2)c1C(=O)OC`, the inhibition is 0%.
Regarding `O=C(NCCSc1c[nH]c2ccccc12)c1ccco1`, the inhibition is 0%.
`COc1c2occc2c(OC)c2c(=O)cc(C)oc12`: the inhibition is 8%.
Take `CC1=Nn2c(nnc2-c2ccc(F)cc2)SC1`: the inhibition is 0%.
On to `CCOCCCNC(=O)C1CCC(CNS(=O)(=O)c2cccc3nsnc23)CC1` (stereo not given), for which the inhibition is 1%.
For `C=CCn1cc(C(=O)NCCOC)c(=O)c2cc(S(=O)(=O)N(CC)CC)ccc21`, the inhibition was 0%.
Turning to `c1ccc(-n2ncc3c(NC4CCCCCC4)ncnc32)cc1`, the inhibition was 0%.
For `CC1CCN(CCCNC(=O)c2coc3nc4ccccc4nc23)CC1`, the inhibition was 1%.

The inhibition is how much of the control response was suppressed.

For the origin of these results see PubChem BioAssay.
